In PubChem BioAssay (EPA / NIEHS):
Activity calls are given as the source filed them. How the source made its calls: active means hit-call score of the fitted dose curve at least 0.9, where 1 is the maximum; inactive means score below 0.9.

Tests used:
Details in all cases: mRNA level, 48 h; actives raise or lower the signal
CYP2E1 (gene 1571) = test: LTEA_HepaRG_CYP2E1: Life Technologies and Expression Analysis (LTEA) Assay for CYP2E1 using HepaRG (AID 2283485)
Outline: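 HepaRG cells, plated 48 h, then exposed 48 h in serum-free induction medium to eight half-log concentrations from 100 uM in 0.5% DMSO, duplicate. CYP2E1 mRNA by qRT-PCR, normalized to ACTB/GAPDH/POLR2A; bidirectional fit versus DMSO.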

CYP4A11 (gene 1579) = test: LTEA_HepaRG_CYP4A11: Life Technologies and Expression Analysis (LTEA) Assay for CYP4A11 using HepaRG (AID 2283486)
Outline: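 Human hepatic HepaRG cultures receive duplicate 48 h exposures across a concentration-response series topping at 100 uM. Expression changes in CYP4A11 are measured by qRT-PCR relative to DMSO controls.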

[1] = read-out: Cytochrome P450 3A4 (Homo sapiens) (UniProt P08684); test: LTEA_HepaRG_CYP3A4: Life Technologies and Expression Analysis (LTEA) Assay for CYP3A4 using HepaRG (AID 2283487)
Outline: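 Differentiated HepaRG cells, plated 48 h, then dosed 48 h in serum-free induction medium with 0.5% DMSO, 8 half-log concentrations up to 100 uM, duplicate. CYP3A4 mRNA by qRT-PCR, normalized to ACTB/GAPDH/POLR2A; bidirectional fit versus DMSO.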

[2] = read-out: DNA damage-inducible transcript 3 (DDIT3), DDIT3 (gene 1649); test: LTEA_HepaRG_DDIT3: Life Technologies and Expression Analysis (LTEA) Assay for DNA damage-inducible transcript 3 (DDIT3) using HepaRG (AID 2283488)
Outline: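 HepaRG cells, 48 h after plating, exposed 48 h in serum-free induction medium to 8 half-log concentrations up to 100 uM in 0.5% DMSO, in duplicate. DDIT3 mRNA measured by TaqMan qRT-PCR, normalized to ACTB, GAPDH and POLR2A. Fitted bidirectionally against DMSO.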

[3] = read-out: Pro-epidermal growth factor (Homo sapiens) (UniProt P01133); test: LTEA_HepaRG_EGF: Life Technologies and Expression Analysis (LTEA) Assay for Epidermal growth factor (EGF) using HepaRG (AID 2283489)
Outline: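 Concentration-response mRNA assay: HepaRG cells dosed 48 h (max 100 uM, 0.5% DMSO), EGF measured by qRT-PCR and normalized to ACTB/GAPDH/POLR2A.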

[4] = read-out: Early growth response protein 1 (EGR1) transcription factor, EGR1 (gene 1958); test: LTEA_HepaRG_EGR1: Life Technologies and Expression Analysis (LTEA) Assay for Early growth response protein 1 (EGR1) transcription factor using HepaRG (AID 2283490)
Outline: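 Differentiated HepaRG cells in serum-free induction medium exposed 48 hours, duplicate, to 8 half-log concentrations up to 100 uM in 0.5% DMSO. EGR1 mRNA measured by TaqMan qRT-PCR, normalized to ACTB, GAPDH, POLR2A; bidirectional fit versus DMSO.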

[5] = read-out: Cytochrome P450 3A7 (Homo sapiens) (UniProt P24462); test: LTEA_HepaRG_CYP3A7: Life Technologies and Expression Analysis (LTEA) Assay for CYP3A7 using HepaRG (AID 2283492)
Outline: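 qRT-PCR of CYP3A7 in HepaRG lysates after 48 h treatment; concentration-response (8 points, max 100 uM) analysed bidirectionally relative to 0.5% DMSO controls.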

CYP3A5 (gene 1577) = test: LTEA_HepaRG_CYP3A5: Life Technologies and Expression Analysis (LTEA) Assay for CYP3A5 using HepaRG (AID 2283493)
Outline: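 HepaRG cells, plated 48 h then in serum-free induction medium, dosed in duplicate for 48 h with eight half-log concentrations up to 100 uM in 0.5% DMSO. Gene mRNA by Fluidigm TaqMan qRT-PCR, normalized to ACTB, GAPDH, POLR2A.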

[6] = read-out: Fatty Acid-Binding Protein 1 (FABP1), FABP1 (gene 2168); test: LTEA_HepaRG_FABP1: Life Technologies and Expression Analysis (LTEA) Assay for Fatty Acid-Binding Protein 1 (FABP1) using HepaRG (AID 2283494)
Outline: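 Differentiated human HepaRG cells exposed 48 h in serum-free induction medium to eight half-log concentrations up to 100 uM (0.5% DMSO), duplicate. FABP1 mRNA by qRT-PCR, normalised to ACTB, GAPDH, POLR2A; bidirectional fitting against DMSO.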

[7] = read-out: Cytochrome P450 4A22 (Homo sapiens) (UniProt Q5TCH4); test: LTEA_HepaRG_CYP4A22: Life Technologies and Expression Analysis (LTEA) Assay for Cytochrome P450 4A22 (CYP4A22) using HepaRG (AID 2283495)
Outline: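 Concentration-response (8 points, max 100 uM, 0.5% DMSO) in human HepaRG liver cells after 48 h exposure. CYP4A22 mRNA by TaqMan qRT-PCR with housekeeping-gene normalization.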

[8] = read-out: Cytochrome P450 7A1 (Homo sapiens) (UniProt P22680); test: LTEA_HepaRG_CYP7A1: Life Technologies and Expression Analysis (LTEA) Assay for Cytochrome P450 7A1 (CYP7A1) using HepaRG (AID 2283496)
Outline: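 HepaRG cells plated 48 h, then switched to serum-free induction medium and exposed in duplicate for 48 h to 8-point half-log series from 100 uM in 0.5% DMSO. CYP7A1 mRNA by qRT-PCR (TaqMan), normalized to ACTB/GAPDH/POLR2A; bidirectional fit versus DMSO.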

[9] = read-out: Glutathione S-Transferase (GSTA2), GSTA2 (gene 2939); test: LTEA_HepaRG_GSTA2: Life Technologies and Expression Analysis (LTEA) Assay for Glutathione S-Transferase (GSTA2) using HepaRG (AID 2283497)
Outline: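 Differentiated human HepaRG cells were exposed in duplicate for 48 h in serum-free induction medium, 8 points from 100 uM top in half-log steps, 0.5% DMSO. GSTA2 mRNA was measured by TaqMan qRT-PCR, normalized to ACTB, GAPDH and POLR2A; bidirectional fit versus DMSO.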

[10] = read-out: Glutamate-cysteine ligase catalytic (GCLC), GCLC (gene 2729); test: LTEA_HepaRG_GCLC: Life Technologies and Expression Analysis (LTEA) Assay for Glutamate-cysteine ligase catalytic (GCLC) using HepaRG (AID 2283498)
Outline: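 Differentiated HepaRG cells exposed 48 h in serum-free induction medium, eight-point half-log series topping at 100 uM in 0.5% DMSO, duplicates. GCLC mRNA by qRT-PCR normalized to ACTB, GAPDH and POLR2A, fitted bidirectionally versus DMSO.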

[11] = read-out: growth arrest and DNA damage 45 (GADD45G), GADD45G (gene 10912); test: LTEA_HepaRG_GADD45G: Life Technologies and Expression Analysis (LTEA) Assay for growth arrest and DNA damage 45 (GADD45G) using HepaRG (AID 2283499)
Outline: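 Concentration-response in HepaRG: 48 h dosing, 0.5% DMSO, highest level 100 uM. GADD45G expression by qRT-PCR, normalised to endogenous controls; bidirectional fit to DMSO.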

[12] = read-out: Glutamate-cysteine ligase regulatory (GCLM), GCLM (gene 2730); test: LTEA_HepaRG_GCLM: Life Technologies and Expression Analysis (LTEA) Assay for Glutamate-cysteine ligase regulatory (GCLM) using HepaRG (AID 2283500)
Outline: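 Differentiated HepaRG cells exposed 48 h in serum-free induction medium to eight half-log concentrations up to 100 uM (0.5% DMSO). GCLM mRNA by TaqMan qRT-PCR, normalized to ACTB, GAPDH and POLR2A; bidirectional fit versus DMSO.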

[13] = read-out: Glutathione S-transferase M3 (GSTM3), GSTM3 (gene 2947); test: LTEA_HepaRG_GSTM3: Life Technologies and Expression Analysis (LTEA) Assay for Glutathione S-transferase M3 (GSTM3) using HepaRG (AID 2283501)
Outline: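 Expression of GSTM3 is determined by qRT-PCR in human liver HepaRG cells treated 48 h with an 8-point half-log range from 100 uM in 0.5% DMSO.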

[14] = read-out: Heat shock 70 kDa protein 1 (HSPA1A), gene 3303; test: LTEA_HepaRG_HSPA1A: Life Technologies and Expression Analysis (LTEA) Assay for Heat shock 70 kDa protein 1 (HSPA1A) using HepaRG (AID 2283502)
Outline: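 Human HepaRG cells in serum-free induction medium were exposed in duplicate for 48 h to 8 half-log concentrations, highest 100 uM, in 0.5% DMSO. HSPA1A mRNA read by TaqMan qRT-PCR, normalized to ACTB, GAPDH, POLR2A, fitted bidirectionally against DMSO.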

[15] = read-out: Hypoxia-inducible factor 1-alpha (Homo sapiens) (UniProt Q16665); test: LTEA_HepaRG_HIF1A: Life Technologies and Expression Analysis (LTEA) Assay for Hypoxia-inducible factor 1 (HIF1A) Trancription factor using HepaRG (AID 2283503)
Outline: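 Differentiated HepaRG cells in serum-free induction medium exposed 48 h, in duplicate, to 8-point half-log series from 100 uM in 0.5% DMSO. HIF1A mRNA measured by TaqMan qRT-PCR, normalized to ACTB/GAPDH/POLR2A, fitted bidirectionally versus DMSO.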

[16] = read-out: 3-Hydroxy-3-Methylglutaryl-CoA Synthase 2 (HMGCS2), HMGCS2 (gene 3158); test: LTEA_HepaRG_HMGCS2: Life Technologies and Expression Analysis (LTEA) Assay for 3-Hydroxy-3-Methylglutaryl-CoA Synthase 2 (HMGCS2) using HepaRG (AID 2283504)
Outline: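 This steatosis marker was read as HMGCS2 mRNA change in HepaRG cells treated 48 h with up to 100 uM chemical. Normalisation used housekeeping genes; activity in either direction was fitted relative to 0.5% DMSO vehicle.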

[17] = read-out: Ezrin (EZR), EZR (gene 7430); test: LTEA_HepaRG_EZR: Life Technologies and Expression Analysis (LTEA) Assay for Ezrin (EZR) using HepaRG (AID 2283491)
Outline: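 EZR transcript levels came from Fluidigm qRT-PCR and were normalized to three housekeeping genes after 48 h chemical exposure of HepaRG cells. Dosing used an 8-point half-log series with a 100 uM top concentration in 0.5% DMSO, tested in duplicate; both directions were fitted versus vehicle.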

Measured: AC50

Sequence of Cytochrome P450 3A7 (Homo sapiens) (P24462 whole entry, looked up): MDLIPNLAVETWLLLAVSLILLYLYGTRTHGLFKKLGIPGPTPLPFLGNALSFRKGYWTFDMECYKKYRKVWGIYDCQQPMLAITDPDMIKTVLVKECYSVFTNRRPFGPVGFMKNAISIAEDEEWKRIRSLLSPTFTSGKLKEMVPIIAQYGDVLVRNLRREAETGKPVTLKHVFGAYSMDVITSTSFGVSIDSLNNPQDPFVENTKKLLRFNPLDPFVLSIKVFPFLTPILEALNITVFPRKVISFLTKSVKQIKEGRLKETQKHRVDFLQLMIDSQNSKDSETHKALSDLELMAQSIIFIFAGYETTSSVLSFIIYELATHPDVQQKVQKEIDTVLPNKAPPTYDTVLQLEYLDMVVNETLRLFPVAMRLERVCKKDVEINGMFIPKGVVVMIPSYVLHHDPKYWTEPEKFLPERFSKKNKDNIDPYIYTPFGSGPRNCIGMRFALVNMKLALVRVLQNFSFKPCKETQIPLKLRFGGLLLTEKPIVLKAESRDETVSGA
Sequence of Cytochrome P450 3A4 (Homo sapiens) (P08684 whole entry, looked up): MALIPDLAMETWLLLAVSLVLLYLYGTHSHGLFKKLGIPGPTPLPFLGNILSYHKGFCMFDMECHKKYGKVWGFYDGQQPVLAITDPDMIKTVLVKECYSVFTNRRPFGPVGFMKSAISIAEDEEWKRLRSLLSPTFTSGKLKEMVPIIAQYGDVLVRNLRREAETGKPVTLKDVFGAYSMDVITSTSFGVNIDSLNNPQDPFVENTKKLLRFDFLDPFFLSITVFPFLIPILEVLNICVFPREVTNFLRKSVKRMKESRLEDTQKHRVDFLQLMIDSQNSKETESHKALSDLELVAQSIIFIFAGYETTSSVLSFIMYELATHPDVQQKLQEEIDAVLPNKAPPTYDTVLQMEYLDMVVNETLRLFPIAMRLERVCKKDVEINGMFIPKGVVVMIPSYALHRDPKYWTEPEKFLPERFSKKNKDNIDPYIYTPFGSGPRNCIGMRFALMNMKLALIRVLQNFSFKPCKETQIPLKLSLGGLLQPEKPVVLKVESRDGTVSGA
Sequence of Hypoxia-inducible factor 1-alpha (Homo sapiens) (Q16665 whole entry, looked up): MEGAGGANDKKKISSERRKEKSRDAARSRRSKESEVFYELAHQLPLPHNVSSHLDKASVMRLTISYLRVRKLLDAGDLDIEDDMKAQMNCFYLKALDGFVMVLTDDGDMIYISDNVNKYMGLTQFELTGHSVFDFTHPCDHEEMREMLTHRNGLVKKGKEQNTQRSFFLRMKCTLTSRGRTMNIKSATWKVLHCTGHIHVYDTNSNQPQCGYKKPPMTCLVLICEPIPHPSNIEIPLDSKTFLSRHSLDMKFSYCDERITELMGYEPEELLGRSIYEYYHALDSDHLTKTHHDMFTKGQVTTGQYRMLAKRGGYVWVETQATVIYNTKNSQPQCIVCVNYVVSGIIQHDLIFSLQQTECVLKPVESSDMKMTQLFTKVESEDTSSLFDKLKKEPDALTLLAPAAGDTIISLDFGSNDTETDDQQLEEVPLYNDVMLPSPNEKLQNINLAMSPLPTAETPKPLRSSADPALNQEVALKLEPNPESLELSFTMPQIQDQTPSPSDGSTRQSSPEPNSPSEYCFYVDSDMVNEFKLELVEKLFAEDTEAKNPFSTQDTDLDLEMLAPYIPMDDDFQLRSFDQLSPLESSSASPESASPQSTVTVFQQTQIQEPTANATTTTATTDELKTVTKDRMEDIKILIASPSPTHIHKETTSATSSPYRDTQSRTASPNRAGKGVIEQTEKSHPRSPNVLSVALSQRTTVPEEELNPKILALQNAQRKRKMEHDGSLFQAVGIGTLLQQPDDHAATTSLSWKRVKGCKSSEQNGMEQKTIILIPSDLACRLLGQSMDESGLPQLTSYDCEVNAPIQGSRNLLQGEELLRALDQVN

CCCCC(CC)COC(=O)CCCCCCCCC(=O)OCC(CC)CCCC (centres undefined)
not listed: [17]
inactive: all other assays above

CCCCCCCCO
not listed: [17]
inactive: all other assays above

O=C1CCC(N2C(=O)c3ccccc3C2=O)C(=O)N1 (centres undefined)
not listed: [3] | [15] | [17]
inactive: all other assays above

On1ccccc1=S
not listed: [3] | [7] | [8]
inactive: all other assays above

CC(C)CC(C)(O)C#CC(C)(O)CC(C)C (centres undefined)
active: CYP2E1 (gene 1571) 64.7 µM | CYP4A11 (gene 1579) 50 µM | [1] 19.4 µM
not listed: [3] | [7] | [8]
inactive: all other assays above
